Results on 37 molecules are retold here after PubChem BioAssay (EPA / NIEHS).

Results filed as inconclusive are left out. Active and inactive are the calls of the source. The calls were made as follows: active = hit-call score of the fitted dose curve at least 0.9, where 1 is the maximum; inconclusive = response in the unintended direction; inactive = score below 0.9.

Chain of Estrogen-related receptor gamma (Homo sapiens) (P62508 whole entry, looked up, the tested form may be a part): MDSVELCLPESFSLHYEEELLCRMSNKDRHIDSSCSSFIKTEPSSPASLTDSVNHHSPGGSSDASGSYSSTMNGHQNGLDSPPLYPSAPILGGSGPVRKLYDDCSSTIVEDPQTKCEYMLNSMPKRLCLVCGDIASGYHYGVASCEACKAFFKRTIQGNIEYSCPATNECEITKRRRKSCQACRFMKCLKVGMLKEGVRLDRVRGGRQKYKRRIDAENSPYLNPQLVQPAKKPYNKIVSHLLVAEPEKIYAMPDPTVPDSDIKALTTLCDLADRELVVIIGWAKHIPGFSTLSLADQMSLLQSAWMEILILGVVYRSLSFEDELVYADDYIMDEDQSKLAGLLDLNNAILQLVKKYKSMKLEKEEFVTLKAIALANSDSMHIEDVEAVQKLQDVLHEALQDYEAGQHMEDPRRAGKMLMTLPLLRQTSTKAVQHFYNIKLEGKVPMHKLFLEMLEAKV

The target in one assay is Estrogen-related receptor gamma (Homo sapiens) (UniProt P62508). In words: ATG_ERRg_TRANS: Attagene TRANS-FACTORIAL HepG2 Assay for human Estrogen-Related Receptor gamma (ERRg) (AID 2282977).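 Also: hits increase reporter signal over DMSO so potencies reflect activators.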 The conditions noted are these: HepG2 Attagene TRANS reporter, ERRg transactivation. Summed up:
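Exogenous NR-Gal4 chimera activity measured as reporter transcript induction after 24 h in transiently transfected HepG2 cells. RNA reverse-transcribed, PCR-amplified, 6-FAM-labelled and resolved by capillary electrophoresis; increase over DMSO baseline.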
Consider `CC(CCC(=O)O)(c1ccc(O)cc1)c1ccc(O)cc1`, for which the molecule was called inactive.

Regarding `CC1C(C)(C)C2=C(C(=O)CCC2)C1(C)C` (configuration not stated), the call was inactive.

As for `CN(C)c1ccc2nc3ccc(=[N+](C)C)cc-3sc2c1`, the result was inactive.

On to `C=C(C)OC(C)=O`, for which the result was inactive.

Regarding `[Cl][Sc]([Cl])[Cl]`, the molecule was called inactive.

`CC(Cl)COP(=O)(OCC(C)Cl)OCC(C)Cl` (configuration not stated): the call was inactive.

Take `CC(=O)OC1CCCCC1`: the result was inactive.

`CCC(=O)C1CC(C(C)C)CC=C1C` (configuration not stated): the molecule was classed as inactive.

With `COc1ccc(C(=O)/C(Br)=C\C(=O)O)cc1`, the molecule was called inactive.

On to `CC1=CP(=O)(c2ccccc2)CC1` (configuration not stated), for which the call was inactive.

With `CCCCC1C(=O)N(c2ccccc2)N(c2ccccc2)C1=O`, the outcome was inactive.

Take `CCOC(=O)/C=C\C(=O)OCC`: the molecule was classed as inactive.

Take `CCN(CC)c1cccc(C)c1`: the outcome was inactive.

With `Cn1ccnc1`, the outcome was inactive.

On to `CCCCNC(=S)NCCCC`, for which the call was inactive.

For `CC1=CC(C)C(C=O)CC1` (configuration not stated), the molecule was classed as inactive.

On to `CCc1cccc(C)c1N`, for which the call was inactive.

As to `O=C(O)c1cc(O)c2ccccc2c1O`, the result was inactive.

For `CCOC(=O)C1=NN(c2ccc(Cl)cc2Cl)C(C)(C(=O)OCC)C1` (configuration not stated), the outcome was inactive.

`CO[Si](C)(C)OC`: the molecule was classed as inactive.

`Cc1c(O)cccc1O`: the molecule was called inactive.

Take `CCCC(C)C(=O)OCC` (configuration not stated): the call was inactive.

Regarding `O=S(=O)(O)c1ccc(Nc2nc(Nc3ccc(C=Cc4ccc(Nc5nc(Nc6ccc(S(=O)(=O)O)cc6)nc(N(CCO)CCO)n5)cc4S(=O)(=O)O)c(S(=O)(=O)O)c3)nc(N(CCO)CCO)n2)cc1`, the call was inactive.

For `CC(C)c1cccc(C(C)C)c1N`, the call was inactive.

Take `CCCCCCOC(=O)CCCCC(=O)OCCCCCC`: the result was inactive.

On to `C=C(C)C1CC=C(C)C(OC(C)=O)C1` (configuration not stated), for which the molecule was called inactive.

On to `CCCCC(CC)COC(=O)/C=C/c1ccc(OC)cc1` (configuration not stated), for which the call was inactive.

Turning to `COC(OC)(C(=O)c1ccccc1)c1ccccc1`, the molecule was called inactive.

In the case of `CCC1(C)C(=O)N(Cl)C(=O)N1Cl` (configuration not stated), the outcome was inactive.

For the molecule `C=Cc1ccc(OC(C)=O)cc1`, the molecule was called inactive.

For `CC(C)(c1ccccc1)c1ccc(Nc2ccc(C(C)(C)c3ccccc3)cc2)cc1`, the molecule was called inactive.

As to `c1ccc2cnccc2c1`, the molecule was classed as inactive.

As for `C=C(C)C(=O)OCCCCCCCCCCCC`, the result was inactive.

On to `COC(=O)CC(C)CCC=C(C)C` (configuration not stated), for which the outcome was inactive.

Regarding `Fc1ccc(Br)cc1`, the outcome was inactive.

For the molecule `O=C(Cl)c1c(Cl)c(Cl)c(C(=O)Cl)c(Cl)c1Cl`, the molecule was called inactive.

On to `CC(C)(CO)C(O)C(=O)NCCCO` (configuration not stated), for which the result was inactive.

In the next assay the target is Glucocorticoid receptor (Homo sapiens) (UniProt P04150). In words: ATG_GR_TRANS: Attagene TRANS-FACTORIAL HepG2 Assay for human Glucocorticoid Receptor (GR) (AID 2282978).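 Also: activators score as hits since higher reporter transcript over DMSO is fitted.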 The conditions noted are these: HepG2 Attagene TRANS GR reporter, mRNA transcription. The method in brief: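 After 24 h incubation with test chemical, transfected HepG2 cells were lysed for RNA; reporter cDNA was amplified, FAM-labelled, HpaI-digested and sized on a capillary analyser. Signal gain relative to DMSO was scored.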
Chain of Glucocorticoid receptor (Homo sapiens) (P04150 whole entry, looked up): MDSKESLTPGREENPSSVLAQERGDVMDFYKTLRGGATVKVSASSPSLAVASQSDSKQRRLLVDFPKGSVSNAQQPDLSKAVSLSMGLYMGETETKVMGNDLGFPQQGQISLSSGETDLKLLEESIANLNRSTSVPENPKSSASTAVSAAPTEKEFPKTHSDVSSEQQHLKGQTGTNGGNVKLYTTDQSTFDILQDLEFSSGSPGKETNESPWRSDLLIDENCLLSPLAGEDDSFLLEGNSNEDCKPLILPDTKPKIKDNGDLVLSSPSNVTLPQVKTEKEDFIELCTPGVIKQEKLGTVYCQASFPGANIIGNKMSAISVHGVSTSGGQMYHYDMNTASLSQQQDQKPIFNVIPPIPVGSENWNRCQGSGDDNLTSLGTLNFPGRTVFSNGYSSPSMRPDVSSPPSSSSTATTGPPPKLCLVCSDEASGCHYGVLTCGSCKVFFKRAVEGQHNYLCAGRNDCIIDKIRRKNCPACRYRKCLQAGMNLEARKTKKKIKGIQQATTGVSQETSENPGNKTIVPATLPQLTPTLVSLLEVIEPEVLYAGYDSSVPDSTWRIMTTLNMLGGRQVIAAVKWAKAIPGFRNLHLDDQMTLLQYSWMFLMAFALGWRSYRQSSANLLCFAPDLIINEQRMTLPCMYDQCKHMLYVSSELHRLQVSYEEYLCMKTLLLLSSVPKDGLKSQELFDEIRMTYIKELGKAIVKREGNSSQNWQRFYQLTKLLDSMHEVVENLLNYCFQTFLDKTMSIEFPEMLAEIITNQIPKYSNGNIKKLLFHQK
For `CC(CCC(=O)O)(c1ccc(O)cc1)c1ccc(O)cc1`, the outcome was inactive.

Turning to `CC1C(C)(C)C2=C(C(=O)CCC2)C1(C)C` (configuration not stated), the result was inactive.

On to `C=C(C)OC(C)=O`, for which the call was inactive.

As to `[Cl][Sc]([Cl])[Cl]`, the molecule was called inactive.

Consider `CC(Cl)COP(=O)(OCC(C)Cl)OCC(C)Cl` (configuration not stated), for which the molecule was called inactive.

For the molecule `CC(=O)OC1CCCCC1`, the molecule was called inactive.

In the case of `CCC(=O)C1CC(C(C)C)CC=C1C` (configuration not stated), the call was inactive.

As for `CC1=CP(=O)(c2ccccc2)CC1` (configuration not stated), the molecule was called inactive.

For `CCCCC1C(=O)N(c2ccccc2)N(c2ccccc2)C1=O`, the molecule was called inactive.

Take `CCOC(=O)/C=C\C(=O)OCC`: the molecule was classed as inactive.

As to `CCN(CC)c1cccc(C)c1`, the call was inactive.

In the case of `Cn1ccnc1`, the outcome was inactive.

As to `CCCCNC(=S)NCCCC`, the call was inactive.

For the molecule `CC1=CC(C)C(C=O)CC1` (configuration not stated), the molecule was called inactive.

Take `CCc1cccc(C)c1N`: the molecule was called inactive.

Consider `O=C(O)c1cc(O)c2ccccc2c1O`, for which the call was inactive.

`CCOC(=O)C1=NN(c2ccc(Cl)cc2Cl)C(C)(C(=O)OCC)C1` (configuration not stated): the molecule was classed as inactive.

As for `CO[Si](C)(C)OC`, the result was inactive.

`CCCC(C)C(=O)OCC` (configuration not stated): the molecule was classed as inactive.

Turning to `O=S(=O)(O)c1ccc(Nc2nc(Nc3ccc(C=Cc4ccc(Nc5nc(Nc6ccc(S(=O)(=O)O)cc6)nc(N(CCO)CCO)n5)cc4S(=O)(=O)O)c(S(=O)(=O)O)c3)nc(N(CCO)CCO)n2)cc1`, the molecule was classed as inactive.

As to `CC(C)c1cccc(C(C)C)c1N`, the result was inactive.

Take `C=C(C)C1CC=C(C)C(OC(C)=O)C1` (configuration not stated): the result was inactive.

For `CCCCC(CC)COC(=O)/C=C/c1ccc(OC)cc1` (configuration not stated), the molecule was classed as inactive.

Consider `COC(OC)(C(=O)c1ccccc1)c1ccccc1`, for which the outcome was inactive.

On to `CCC1(C)C(=O)N(Cl)C(=O)N1Cl` (configuration not stated), for which the molecule was classed as inactive.

For the molecule `C=Cc1ccc(OC(C)=O)cc1`, the result was inactive.

As for `CC(C)(c1ccccc1)c1ccc(Nc2ccc(C(C)(C)c3ccccc3)cc2)cc1`, the outcome was inactive.

With `c1ccc2cnccc2c1`, the molecule was called inactive.

`C=C(C)C(=O)OCCCCCCCCCCCC`: the molecule was classed as inactive.

Regarding `COC(=O)CC(C)CCC=C(C)C` (configuration not stated), the call was inactive.

In the case of `Fc1ccc(Br)cc1`, the molecule was called inactive.

As for `O=C(Cl)c1c(Cl)c(Cl)c(C(=O)Cl)c(Cl)c1Cl`, the molecule was called inactive.

The target in another assay is Bile acid receptor (Homo sapiens) (UniProt Q96RI1). Put plainly: ATG_FXR_TRANS: Attagene TRANS-FACTORIAL HepG2 Assay for Farnesoid X Receptor (FXR) (AID 2282979).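 Also: hits raise reporter mRNA above DMSO so AC50 marks FXR activation.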 The following applies: HepG2 Attagene TRANS FXR-GAL4 reporter transcription. The method in brief: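 HepG2 cells were transiently transfected with GAL4-UAS reporters driven by chimeric NR-Gal4 proteins and dosed for 24 h. Reporter mRNA was quantified by RT-PCR, fluorescent labelling, HpaI digestion and capillary electrophoresis, with gain of signal scored versus DMSO.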
Chain of Bile acid receptor (Homo sapiens) (Q96RI1 whole entry, looked up, the tested form may be a part): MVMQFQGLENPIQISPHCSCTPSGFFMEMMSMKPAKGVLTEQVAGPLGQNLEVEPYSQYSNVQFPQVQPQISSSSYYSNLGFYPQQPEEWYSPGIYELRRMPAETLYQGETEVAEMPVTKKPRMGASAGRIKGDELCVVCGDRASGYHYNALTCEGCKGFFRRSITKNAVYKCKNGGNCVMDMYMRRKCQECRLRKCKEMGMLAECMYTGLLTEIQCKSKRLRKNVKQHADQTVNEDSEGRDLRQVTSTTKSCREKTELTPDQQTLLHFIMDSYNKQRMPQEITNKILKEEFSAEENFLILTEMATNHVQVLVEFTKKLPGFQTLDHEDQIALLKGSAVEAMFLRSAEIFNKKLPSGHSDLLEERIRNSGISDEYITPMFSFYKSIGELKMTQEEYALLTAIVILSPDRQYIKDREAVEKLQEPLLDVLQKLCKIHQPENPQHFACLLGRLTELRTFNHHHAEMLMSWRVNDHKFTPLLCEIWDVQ
On to `CN(C)c1ccc2nc3ccc(=[N+](C)C)cc-3sc2c1`, for which the result was inactive.

Turning to `CC(=O)OC1CCCCC1`, the call was inactive.

On to `COc1ccc(C(=O)/C(Br)=C\C(=O)O)cc1`, for which the outcome was inactive.

Regarding `CC1=CP(=O)(c2ccccc2)CC1` (configuration not stated), the call was inactive.

For `CCCCC1C(=O)N(c2ccccc2)N(c2ccccc2)C1=O`, the molecule was classed as inactive.

As to `Cn1ccnc1`, the call was inactive.

As for `CCCCNC(=S)NCCCC`, the outcome was inactive.

For the molecule `CCOC(=O)C1=NN(c2ccc(Cl)cc2Cl)C(C)(C(=O)OCC)C1` (configuration not stated), the result was inactive.

For `Cc1c(O)cccc1O`, the molecule was called inactive.

As to `CCCCCCOC(=O)CCCCC(=O)OCCCCCC`, the result was inactive.

As to `COC(=O)CC(C)CCC=C(C)C` (configuration not stated), the molecule was called inactive.

For the molecule `O=C(Cl)c1c(Cl)c(Cl)c(C(=O)Cl)c(Cl)c1Cl`, the molecule was classed as inactive.

For `CC(C)(CO)C(O)C(=O)NCCCO` (configuration not stated), the result was inactive.
